Screens (PubChem)
Rows were chosen to be rich in hits. Some 2.2% of all compounds tested hit in one or more screens of this group.
APP 5UTR inh = inhibitors of APP translation via 5'UTR reporter, primary screen, APP 5'UTR luciferase, SH-SY5Y cells; SH-SY5Y APP 5'UTR-luciferase reporter, luminescence; inhibition, % at 2 µM; actives 0.82% (n = 190,000); AID 1285, 2008;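 active means inhibition above a set limit, derived from the sample mean plus 3 SD, cut at about 45% in these data; inconclusive means one replicate passes the limit while the other fails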
Ba/F3 V617F tox = reduced viability of JAK2V617F-dependent Ba/F3 cells, primary screen, JAK2V617F inhibitor project, cell-based, Ba/F3 EpoR-JAK2V617F, luminescence | AID 1446, 2008 | inhibition, % at 5.6 µM | ATP luminescence | actives 1.1% (n = 220,000);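 active means inhibition above the campaign mean plus 3 SD over all tested compounds, cut at about 24% in these data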;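 further: cytokine-independent growth of Ba/F3 cells driven by EpoR plus mutant JAK2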
BaF3 parental = parental Ba/F3 cell viability inhibition, counter-screen for JAK2V617F inhibitor project, murine pro-B, CellTiter-Glo luminescence | CellTiter-Glo ATP luminescence | inhibition, % at 5.6 µM | actives 1.1% (n = 220,000) | AID 1486, 2009;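 active means inhibition above a per-campaign cutoff, the mean inhibition of all tested compounds plus 3 SD, cut at about 27% in these data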
IEC-6 tox = cytotoxicity in IEC-6 intestinal epithelial cells, primary screen, cytotoxicity control for KLF5 inhibitor project, cell-based, luminescence. inhibition, % at 5 µM. actives 0.78% (n = 290,000). IEC-6 cytotoxicity, luminescence viability; in the data active means inhibition above about 22%
aSyn UTR inh = MLPCN primary screen, SNCA 5' untranslated region; actives 0.82% (n = 300,000); AID 1813, 2009; inhibition, % (tested at 7.5 µM); alpha-synuclein 5'UTR reporter, inhibitor activity; in the data active means inhibition above about 60%; inconclusive means no clear call, values can overlap the other calls;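 further: H4 neuroglioblastoma cells stably carrying SNCA 5'UTR luciferase fusion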
KLF5 inhibitor = KLF5 expression inhibitors, primary screen, DLD-1 cells, luminescence; AID 1700, 2009; inhibition, % at 5 µM; DLD-1 KLF5 promoter-luciferase reporter; actives 0.23% (n = 290,000);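 active means inhibition above a per-plate limit of that plate's mean compound inhibition plus 3 SD, cut at about 60% in these data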;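 further: higher means less KLF5 promoter-driven luciferase light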
Large screens that a line does not name were inactive.

CC12CC[C@H]3[C@@H](CCC4(O)C[C@H](O)CCC34/C=N/NC(=O)c3ccccc3Cl)C1(O)CCC2C1=CC(=O)OC1 (stereo partly drawn)	none (no result: APP 5UTR inh)
CN1CCCN(C(=O)COc2cccc(C(F)(F)F)c2)CC1	none (no result: APP 5UTR inh, Ba/F3 V617F tox, BaF3 parental)
CN(C(=O)CNC(=O)OCc1ccccc1)c1ccc(Br)cc1C(=O)c1ccccc1Cl	APP 5UTR inh 80
O=Cc1cn(Cc2ccc([N+](=O)[O-])cc2)c2ccccc12	aSyn UTR inh 72
C[C@H]1O[C@@H](O[C@H]2[C@@H](O)C[C@H](O[C@H]3[C@@H](O)C[C@H](O[C@H]4CC[C@@]5(C)[C@H](CC[C@@H]6[C@@H]5CC[C@]5(C)[C@@H](C7=CC(=O)OC7)CC[C@]65O)C4)O[C@@H]3C)O[C@@H]2C)C[C@H](O)[C@@H]1O	APP 5UTR inh 94, KLF5 inhibitor 100 (no result: aSyn UTR inh)
CN1CCN(Cc2nc3ccccc3n2C)CC1	none
Cn1c(NN=O)nc2ccccc21	APP 5UTR inh 75, aSyn UTR inh inconclusive
O=C(CNC(=O)OCc1ccccc1)Nc1ccc(Br)cc1C(=O)c1ccccc1Cl	none
O=C(NC1(C(F)(F)F)Oc2ccc(Cl)cc2O1)N1CCC2(CC1)OCCO2 (stereo not drawn)	APP 5UTR inh 48, Ba/F3 V617F tox 44
CC(C)c1onc(C(=O)N2CCC3(CC2)OCCO3)c1[N+](=O)[O-]	none (no result: APP 5UTR inh, Ba/F3 V617F tox, BaF3 parental)
O=c1[nH]sc2cc(F)ccc12	Ba/F3 V617F tox 28
Cn1c(O)c(C(c2ccccn2)c2c(O)n(C)c(=S)[nH]c2=O)c(=O)[nH]c1=S	none
C[C@H]1O[C@@H](OC2CC[C@]3(C=O)[C@H]4CC[C@]5(C)[C@@H](C6=CC(=O)OC6)CC[C@]5(O)[C@@H]4CC[C@]3(O)C2)CC2OC(C)(C)OC21 (stereo partly drawn)	aSyn UTR inh 96, KLF5 inhibitor 110 (no result: APP 5UTR inh, Ba/F3 V617F tox, BaF3 parental)
CC1=CC(=C2C(=O)NC(=S)NC2=O)C=C(C(F)(F)F)N1Cc1ccccc1	APP 5UTR inh 90, aSyn UTR inh 113
Cc1ccc(C2=NN(CCC(=O)N3CCC4(CC3)OCCO4)C(=O)CC2)cc1	none
CCOP(=O)(OCC)C(NC(=O)c1ccc(C)cc1)=C(Cl)Cl	none
CN(C)C(=O)Oc1ccc2c(c1)O/C(=C\c1cccc(Cl)c1)C2=O	none (no result: APP 5UTR inh, Ba/F3 V617F tox, BaF3 parental)
CC#CP(=O)(OC)C(O)(CF)c1ccccc1 (stereo not drawn)	none
CC1=CC(=C2C(=O)NC(=S)NC2=O)C=C(C(F)(F)F)N1CCc1ccccc1	APP 5UTR inh 92
CCOc1cccc(=NC2CCCCC2)c2c(C)n(C)c(C)c12	Ba/F3 V617F tox 73, BaF3 parental 65 (no result: APP 5UTR inh)
Cc1ccc(-c2nc3ccccc3c(=O)n2-c2ncccc2C)cc1	BaF3 parental 95
C[N+]1(CCC(C(N)=O)(c2ccccc2)c2ccccc2)CCCCC1	none (no result: APP 5UTR inh, Ba/F3 V617F tox, BaF3 parental, IEC-6 tox, KLF5 inhibitor)
Cc1cccnc1-n1c(-c2ccccc2)nc2ccccc2c1=O	none
CCN(CC)C(=O)c1ccc(NC(=O)Nc2ccccc2F)cc1	Ba/F3 V617F tox 43, BaF3 parental 43, IEC-6 tox 28, aSyn UTR inh inconclusive
Cc1ccccc1-n1c(O)c(/C=C2/C(c3ccccc3)=Nc3ccccc32)c(=O)[nH]c1=O	APP 5UTR inh 62, Ba/F3 V617F tox 78, BaF3 parental 69, IEC-6 tox 78
O=C(NC1(C(F)(F)F)Oc2ccccc2O1)N1CCC2(CC1)OCCO2	none
Clc1ccc2c(c1)C(c1ccccc1Cl)=NCc1nnc(N3CCN(CCOc4ccccc4)CC3)n1-2	none
Cc1ccc(Cn2cc(C=O)c3ccccc32)cc1	none (no result: APP 5UTR inh, Ba/F3 V617F tox, BaF3 parental)
CCCCOCCCN1C(C)=CC(=C2C(=O)NC(=S)NC2=O)C=C1C	none (no result: APP 5UTR inh)
CC(=NCc1ccc(F)cc1)c1c(O)n(C)c(=O)n(C)c1=O	Ba/F3 V617F tox 35, BaF3 parental 31
OCC[n+]1c2ccccc2nc2ccc(N3CCOCC3)cc21	BaF3 parental 31 (no result: APP 5UTR inh)
CC1=CC(=C2C(=O)NC(=O)NC2=O)C=C(C(F)(F)F)N1Cc1ccccc1	none
CCN(CC)C1=NC(=[N+](CC)CC)c2ccccc21	Ba/F3 V617F tox 80, BaF3 parental 66
CN1C(=O)C(c2ccccc2)C(=O)N(C)C1=O	none (no result: APP 5UTR inh, Ba/F3 V617F tox, BaF3 parental, IEC-6 tox, KLF5 inhibitor)
O=Cc1cn(Cc2ccc(F)cc2)c2ccccc12	aSyn UTR inh 71
